In the library only some 19% were active in any assay of this set; here they are far more common.
IL-1B inflam inh – blocks inflammasome-driven IL-1 beta release. THP-1 LPS/ATP IL-1B secretion, AlphaLISA, 16 h; hits give low values. activity change, % at 57.5 µM. actives 4.7% (n = 360,000). AID 743279; in the data active = activity change below about -50%; inconclusive = mostly about -30% to -49%
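Secreted IL-1B measured by AlphaLISA bead assay after 16 h compound exposure of THP-1 cells; compounds (final up to 57.5 uM) added 1 h before LPS (250 ng/mL) and ATP (1.25 mM) stimulation; lower signal means less secretion.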
TDP1 block – blocks human tyrosyl-DNA phosphodiesterase 1 | Q9NUW8 | recombinant TDP1, AlphaScreen DNA substrate cleavage | Potency, µM (doses to about 130 µM), without a hit: at the highest dose activity change, negative = inhibition, actives largely listed as inhibitors | actives 0.28% (n = 350,000) | AID 485290; also: potency is read from the fitted curve at half-maximal effect; nearly all actives have a fitted effect of over 40% in size
Target sequence (Q9NUW8 whole entry, looked up): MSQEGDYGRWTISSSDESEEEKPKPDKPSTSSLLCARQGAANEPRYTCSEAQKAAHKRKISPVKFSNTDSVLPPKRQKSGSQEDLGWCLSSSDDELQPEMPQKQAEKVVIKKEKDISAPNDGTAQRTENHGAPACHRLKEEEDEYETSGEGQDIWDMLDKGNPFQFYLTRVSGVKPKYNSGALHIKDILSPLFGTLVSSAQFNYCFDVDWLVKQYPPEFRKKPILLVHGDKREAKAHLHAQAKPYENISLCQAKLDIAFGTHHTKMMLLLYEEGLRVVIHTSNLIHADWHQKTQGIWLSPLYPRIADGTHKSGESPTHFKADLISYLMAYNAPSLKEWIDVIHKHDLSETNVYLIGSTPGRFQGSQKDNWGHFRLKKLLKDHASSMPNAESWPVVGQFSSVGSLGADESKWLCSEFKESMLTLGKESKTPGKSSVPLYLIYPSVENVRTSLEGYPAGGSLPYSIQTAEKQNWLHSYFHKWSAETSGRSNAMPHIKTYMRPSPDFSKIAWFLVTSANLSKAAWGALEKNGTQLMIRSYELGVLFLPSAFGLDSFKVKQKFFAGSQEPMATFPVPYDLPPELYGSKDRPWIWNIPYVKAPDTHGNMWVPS
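Signal: AlphaScreen proximity between streptavidin donor and anti-FITC acceptor beads on intact substrate. Reaction: Tdp1 1 nM, substrate 15 nM final, 5 min RT after 15 min compound preincubation.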
Giardia kill – kills Giardia lamblia; Giardia lamblia trophozoite viability; activity change, % at 7.66 µM, hits read low; actives 0.15% (n = 340,000); AID 540267; in the data active = activity change below about -80%; inconclusive = between about -30% and that limit;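 also: parasites exposed to compound for two days anaerobically before the ATP read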
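Trophozoites 100 cells/well + cpd; 48 hrs, 37 deg C, anaerobic. ATPLite 1-Step added, 15-30 min RT, luminescence read (ATP-based viability).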
DT40 TDP1 CPT – DT40-hTDP1 cell growth loss with CPT. chicken DT40 Tdp1-/-;hTDP1 cells + 20 nM CPT, ATP luminescence, 48 h. actives 12% (n = 420,000). Potency, µM (top dose mostly 46.2 µM), for the others: top-dose activity change, negative = growth inhibition, most hits filed as inhibitors; also: potency is read from the fitted curve at half-maximal effect; nearly all actives have a fitted effect of over 55% in size
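Cell growth measured by CellTiter-Glo luminescence after a minimum 48 h, 37 C compound exposure with 20 nM CPT in Tdp1-knockout DT40 cells stably expressing hTDP1, seeded 400/well; qHTS titration format.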
ELG1 repair inh – blocks ELG1-dependent DNA repair in HEK293T cells; HEK293T ELG1-luciferase reporter, luminescence, 16 h; DNA damage induced by 5-fluorouridine; Potency, µM (highest dose often 46.1 µM), inactives show top-dose activity change, negative = inhibition, actives largely listed as inhibitors; actives 2.3% (n = 330,000); also: potency is read from the fitted curve at half-maximal effect; nearly all actives have a fitted effect of over 55% in size
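DMSO vehicle served as the neutral condition. Each well held 2,000 cells given 5-fluorouridine plus compound; after 16 hr at 37 °C/5% CO2, ONE-Glo was added and luciferase measured 30 min later.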
TDP1 cell noCPT – qHTS for Inhibitors of human tyrosyl-DNA phosphodiesterase 1 (TDP1): qHTS in cells in absence of CPT | actives 15% (n = 420,000) | DT40 Tdp1-/- hTDP1 cells, no CPT, ATP luminescence, 48 h | Potency, µM (titrated, usually from 46.2 µM), without a hit: top-dose activity change, negative = growth inhibition, hits mostly inhibitors | AID 686978, 2013; also: potency is read from the fitted curve at half-maximal effect; nearly all actives have a fitted effect of over 55% in size
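A cellular qHTS used chicken DT40 cells lacking endogenous Tdp1 but carrying stably transfected human TDP1. Compounds were applied without camptothecin, and cell growth kinetics were judged by ATP-dependent luminescence after ≥48 hr.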
Active calls of the source: *; ? = inconclusive; . = not tested or not shown; ! = not active in a repeat. Unless noted, calls follow the shape of the dose curve; as a rule, active = well fitted curve in the direction sought with a large enough effect; inconclusive = small, poorly fitted or top-dose-only effect, or another doubt; inactive = no such curve, though single readings can be large; an effect the other way counts as inactive or inconclusive. % is scaled to controls: 0 for no effect and ±100 for the full control effect.

SMILES	IL-1B inflam inh	TDP1 block	Giardia kill	DT40 TDP1 CPT	ELG1 repair inh	TDP1 cell noCPT
O=C(CSc1nc2c([nH]c3ccccc32)c(=O)n1-c1cccc(C(F)(F)F)c1)N1CCc2ccccc21	.	4%	.	7.3µM*	.	8.2µM*
O=C(COC(=O)/C=C/c1ccccc1)NCCc1ccc(F)cc1	-10	0%	13	-6%	11%	-3%
Cc1cc(C(=O)CN2C(=O)NC(c3ccccc3)(c3ccccc3)C2=O)c(C)n1Cc1ccco1	-3	6%	29	?	2%	23µM*
CSc1ccc(C(O)c2ncc(-c3cccc(F)c3)[nH]2)cc1 (stereo not drawn)	0	.	.	15µM*	.	?
CC(=O)Nc1ccc2nc(NC(=O)CS(=O)(=O)c3ccc(C)cc3)sc2c1	.	3%	.	-25%	.	?
O=C(CSc1nncn2c1cc1occc12)Nc1ccccc1C(F)(F)F	.	5%	.	?	.	?
O=C(O)c1cccc(-c2csc(C(O)(c3ccccc3)C(F)(F)F)n2)c1 (stereo not drawn)	-9	.	.	2%	.	-6%
CCC(NC(=S)NC1CCCCC1)c1ccc(C(C)C)cc1 (stereo not drawn)	.	3%	.	.	-3%	.
CN(C)c1ccc(CNC(=O)C2(C)Cc3c(-c4cccc(C(F)(F)F)c4)ccnc3O2)cc1 (stereo not drawn)	24	.	.	16µM*	.	?
CC(C)CC(C(=O)NC1CCCCC1)N(Cc1cccs1)C(=O)c1snc(C(N)=O)c1N (stereo not drawn)	-3	5%	51	?	?	?
O=c1cc(NS(=O)(=O)c2ccccc2)nc(SCc2ccc(Cl)cc2)[nH]1	-56*	3%	7	-3%	?	-116%
Cc1cc(C(=O)Nc2ccc(Cl)cc2)c(C)n1-c1ccccc1	-91*	4%	?	0%	?	-25%
COc1ccc(OC)c2c(=O)cc(C(=O)O)[nH]c12	-6	.	3	5%	-1%	1%
COc1cccc(C(=O)N2CCC(C(=O)Nc3cccc(Cl)c3)CC2)c1	.	.	.	10µM*	.	23µM*
COc1ccc2c(Cn3cnc4cc([N+](=O)[O-])ccc4c3=O)cc(=O)oc2c1	1	3%	6	5.2µM*	?	6.5µM*
N#CC1=C(SCC(=O)NC23CC4CC(CC(C4)C2)C3)NC(=O)C(C#N)C12CCCCC2 (stereo not drawn)	?	5%	17	18µM*	13µM*	23µM*
CCOC(=O)c1ccc(Nc2ccc(-c3ccc(OC)c(OC)c3)nn2)cc1	15	0%	12	?	0%	4.6µM*
COC(=O)c1ccccc1-c1ccc(C=O)o1	9	-1%	-6	-17%	-8%	-5%
COc1ccc(OC)c(CNC(=O)c2c(C)oc3ncn(CC(C)C)c(=O)c23)c1	.	6%	.	?	.	16µM*
COc1nc(OC)nc(N2CCC(NC(=O)C(Cc3cccc(OC)c3OC)NC(C)=O)CC2)n1 (stereo not drawn)	-18	.	0	-5%	7%	4%
CC1(C(=O)NCc2ccc(C(F)(F)F)cc2)CCN1Cc1ccc(-c2ccccc2)o1 (stereo not drawn)	-54*	.	.	?	.	?
Cc1ccc(NS(=O)(=O)N(C)C)cc1	29	0%	-2	5%	-3%	-27%
CCN(CC)CC1CN(N=Cc2ccc([N+](=O)[O-])o2)C(=O)O1 (stereo not drawn)	8	.	?	15µM*	.	16µM*
CCOC(=O)c1c(C)[nH]c(C(=O)OCC(=O)NCc2ccc(OC)c(OC)c2)c1C	5	2%	0	8.2µM*	?	18µM*
Cc1ccccc1OCC(=O)Nc1ccc2nc(SCC(=O)N3CCOCC3)sc2c1	.	1%	.	?	.	5.8µM*
SMILES	IL-1B inflam inh	TDP1 block	Giardia kill	DT40 TDP1 CPT	ELG1 repair inh	TDP1 cell noCPT
O=C(CN1CCN(c2ccccn2)CC1)Nc1ccccc1C(=O)Nc1ccccc1	-17	4%	-5	?	?	?
C[N+](C)=C1SCC(C)(/C=N/O)S1 (stereo not drawn)	19	0%	-10	-5%	4%	-23%
CCN1/C(=C/C(C)=C/c2sc3ccccc3[n+]2CC)Sc2ccccc21	-97*	8%	-6	0.18µM*	1.8µM*	0.18µM*
O=C1/C(=C/c2ccccn2)COc2ccccc21	9	7%	5	2.1µM*	?	4.6µM*
Cc1onc(-c2ccccc2Cl)c1C(=O)OCC(=O)c1c(N)n(C)c(=O)n(C)c1=O	-21	5%	5	7.3µM*	?	7.3µM*
CCN(CC)S(=O)(=O)c1ccc(C)c(NC(=S)N2CCN(Cc3ccc4c(c3)OCO4)CC2)c1	-12	-10%	-14	21µM*	?	21µM*
CCN1C(=O)C(O)(CC(=O)c2ccccn2)c2ccccc21 (stereo not drawn)	29	6%	-2	5.8µM*	8%	5.2µM*
CCOC(=O)CCNC(=O)N1CCN(S(=O)(=O)c2ccc3c(ccn3C)c2)CC1	.	7%	.	.	.	.
Cc1cc(N2CCCCC2)n2ncc(-c3ccc(Cl)cc3)c2n1	6	4%	-16	13µM*	?	?
COc1ccccc1N1CC(C)(C)C(=O)N(C(=O)c2ccc(C)cc2)C1=S	-16	4%	13	-22%	?	?
Nc1nonc1-n1nnc(C(=O)N/N=C/c2ccccc2)c1CSc1ccccc1	8	8%	0	8%	-6%	-7%
Cc1ccc(CC(=O)Nc2c(C(=O)N3CCN(c4ccccc4F)CC3)oc3ccccc23)cc1	.	14%	.	?	.	18µM*
COc1ccc(OC)c(NS(=O)(=O)c2ccc(-c3cc(C)no3)s2)c1	.	0%	.	1.3µM*	.	0.58µM*
CC(=O)N1CCc2cc(S(=O)(=O)Nc3ccc(C)c(C)c3)ccc21	.	1%	.	.	.	.
